# In paper PMC5540273 (PLoS ONE, 2017):
# System: T1, LZK
# T1 construct: gene MAP3K13
# Conditions: concentration: 1 μM,replicates: in singlicate; n = 1
# 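Note: KINOMEscan kinase panel screen.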
row,Compound,%Inh [%]
1,C[C@@H]1CCN(C(=O)N2CCCC2)C[C@@H]1N(C)c1ncnc2[nH]ccc12,22
2,Cl.c1ccc(Oc2ccc(Nc3ccnc4cc(-c5ccc(CN6CCNCC6)o5)ccc34)cc2)nc1 [GW567142],7
3,COc1cc2c(Nc3ccc(NC(=O)c4ccccc4)cc3)ncnc2cc1OCCCN1CCOCC1 [GSK301329],55
4,c1ccc(Oc2ccc(Nc3ccnc4ccc(-c5ccccn5)cc34)cc2)cc1 [GW407034],0
5,COc1cc2ncn(-c3cc(OCC4CCCCC4)c(C(N)=O)s3)c2cc1OC [GSK204559],0
6,C[C@@H]1CNc2c(sc3ccc4nc(-c5ccc(O)cc5)ccc4c23)C(=O)N1,0
7,NC(=O)c1ccc(-c2cc3ncnc(SCC(=O)O)c3s2)cc1,2
8,CS(=O)(=O)Nc1ccc(-c2ccnc3[nH]ccc23)cc1 [GSK993273],8
9,N#Cc1cccc(C(=O)NC2CCN(c3ccnc(Nc4ccc(F)cc4)n3)C2)c1 (centres unmarked) [GSK1379708],0
10,CS(=O)(=O)c1cccc(CNc2nc(Nc3ccc4c(c3)[C@@H]3C[C@@H]4CNC3=O)ncc2C(F)(F)F)c1,0
11,COc1cc(Nc2nccc(N3CCC(NC(=O)c4cccc(C#N)c4)C3)n2)cc(OC)c1OC (centres unmarked) [GSK1379751],33
12,CN1CCN(CCCNc2nccc(-c3c(-c4ccc(F)cc4)nn4cc(C(N)=O)ccc34)n2)CC1 [GW622475],0
13,COc1cccc(OC)c1C(=O)Nc1cccc(-c2nn3ccccc3c2-c2ccnc(Nc3cccc(F)c3)n2)c1 [GSK361065],8
14,CCOC(=O)N1CCC(n2cnc(-c3ccc(F)cc3)c2-c2ccnc(N)n2)CC1 [SB-219952],15
15,COC(=O)Nc1nc2cc(Oc3ccc(NC(=O)Nc4cc(C(F)(F)F)ccc4Cl)cc3)ccc2[nH]1.Cl [GW697465],44
16,CS(=O)c1ccc(-c2coc3ccc(-c4n[nH]c(=O)o4)cc23)cc1 (centres unmarked),2
17,Cn1ccc2ncnc(Oc3ccc(NC(=O)Nc4cncc(C(F)(F)F)c4)c(Cl)c3)c21,0
18,Nc1nccc(-c2ccc3c(N)n[nH]c3c2)n1 [GSK1034945],0
19,NC(=O)Nc1sc(-c2ccc(F)cc2)cc1C(N)=O [GW789449],0
20,CN1CCN(CCNc2nc3cc(Oc4ccc(NC(=O)Nc5cc(C(F)(F)F)ccc5F)cc4)ccc3[nH]2)CC1.Cl.Cl [GW768504],0
21,Cl.Nc1n[nH]c2cc(-c3ccccn3)ccc12 [GSK2189892],0
22,CCn1c(-c2nonc2N)nc2cncc(CNC3CCNCC3)c21.Cl [SB-747651],8
23,Cn1ccc2ncnc(Oc3ccc(NC(=O)Nc4cccc(C(F)(F)F)c4)c(Cl)c3)c21,0
